# Experimental data as given in PubChem BioAssay.
# Test system: Human papillomavirus type 1a E7 protein (residues 1-88)
# Experiment: HPV1a E7 small-molecule binders, primary screen, biochemical, small-molecule microarray, residues 1-88, 635 nm (AID 1129)
# Settings: small-molecule microarray binding, fluorescence 635 nm; higher = more signal
row,Structure (SMILES),composite z-score
1,C=CCNC(=O)[C@@H]1[C@H]2C(=O)O[C@H](c3ccccc3)[C@H](c3ccccc3)N2[C@H](c2ccccc2OCCO)[C@@]12C(=O)N(C(=O)OCCOC)c1ccc(C#CCCO)cc12,1.21
2,C=CCC(OC(C)=O)[C@@H]1[C@@H](N(Cc2cc3ccccc3o2)C(=O)c2ccc(-c3ccccc3)cc2)c2cc(OCCCO)ccc2N1C(=O)c1ccc2ccccc2n1 (some centres undefined),-1.42
3,COc1ccc(C#Cc2ccc3c(c2)[C@]2(C(=O)N3)[C@H](C(=O)Nc3nc4ccccc4s3)[C@H]3C(=O)O[C@H](c4ccccc4)[C@H](c4ccccc4)N3[C@@H]2c2ccc(OCCO)cc2)cc1,0.98
4,C=CCC(OC(C)=O)[C@@H]1[C@@H](N(Cc2cc3ccccc3o2)C(=O)Cc2ccc(OC)cc2)c2cc(OCCCO)ccc2N1C(=O)Cc1ccc(OC)cc1 (some centres undefined),-0.406
5,COCCOC(=O)N1C(=O)[C@@]2(c3cc(C#CC4(O)CCCCCC4)ccc31)[C@H](C(=O)NC[C@H](O)c1ccccc1)[C@H]1C(=O)O[C@H](c3ccccc3)[C@H](c3ccccc3)N1[C@@H]2c1ccc(O)cc1,1.18
6,Cc1c(NC(=O)/C(C#N)=C/c2ccc(Cl)cc2)c(=O)n(-c2ccccc2)n1C,0.8
7,CCCC=C(CCC)[C@@H](NS(=O)(=O)c1ccc(Cl)cc1)c1ccccc1,-0.382
8,CN(C)CCCNC(=O)[C@@]1(Cc2ccccc2I)c2ccccc2C(=O)N(Cc2ccccc2)[C@H]1c1ccc(CO)cc1,1.26
9,CCOC(=O)C[C@H]1[C@H](OC(=O)c2ccc(-c3ccccc3)cc2)[C@@H](NC(=O)c2ccc3ccccc3c2)c2cc(OCCCO)ccc2N1C(=O)c1ccccc1,1.05
